According to the supplement of paper PMC11732987, “Enantioselective OTUD7B fragment discovery through chemoproteomics screening and high-throughput optimisation” (Communications Chemistry, 2025):

Key:
Test in all cases: log2 ratio of Biotin-Ahx-Ub-VS probe labelling (fragment/DMSO); higher = less target engagement (more negative = stronger competition), active = hit call of the paper (q ≤ 0.05, log2 ratio ≤ -1)
Settings in all cases: compound concentration: 200 uM; treatment time: 3 h
USP42 = target: T1, USP42 (UniProt Q9H9J4)
T1 sequence (whole entry): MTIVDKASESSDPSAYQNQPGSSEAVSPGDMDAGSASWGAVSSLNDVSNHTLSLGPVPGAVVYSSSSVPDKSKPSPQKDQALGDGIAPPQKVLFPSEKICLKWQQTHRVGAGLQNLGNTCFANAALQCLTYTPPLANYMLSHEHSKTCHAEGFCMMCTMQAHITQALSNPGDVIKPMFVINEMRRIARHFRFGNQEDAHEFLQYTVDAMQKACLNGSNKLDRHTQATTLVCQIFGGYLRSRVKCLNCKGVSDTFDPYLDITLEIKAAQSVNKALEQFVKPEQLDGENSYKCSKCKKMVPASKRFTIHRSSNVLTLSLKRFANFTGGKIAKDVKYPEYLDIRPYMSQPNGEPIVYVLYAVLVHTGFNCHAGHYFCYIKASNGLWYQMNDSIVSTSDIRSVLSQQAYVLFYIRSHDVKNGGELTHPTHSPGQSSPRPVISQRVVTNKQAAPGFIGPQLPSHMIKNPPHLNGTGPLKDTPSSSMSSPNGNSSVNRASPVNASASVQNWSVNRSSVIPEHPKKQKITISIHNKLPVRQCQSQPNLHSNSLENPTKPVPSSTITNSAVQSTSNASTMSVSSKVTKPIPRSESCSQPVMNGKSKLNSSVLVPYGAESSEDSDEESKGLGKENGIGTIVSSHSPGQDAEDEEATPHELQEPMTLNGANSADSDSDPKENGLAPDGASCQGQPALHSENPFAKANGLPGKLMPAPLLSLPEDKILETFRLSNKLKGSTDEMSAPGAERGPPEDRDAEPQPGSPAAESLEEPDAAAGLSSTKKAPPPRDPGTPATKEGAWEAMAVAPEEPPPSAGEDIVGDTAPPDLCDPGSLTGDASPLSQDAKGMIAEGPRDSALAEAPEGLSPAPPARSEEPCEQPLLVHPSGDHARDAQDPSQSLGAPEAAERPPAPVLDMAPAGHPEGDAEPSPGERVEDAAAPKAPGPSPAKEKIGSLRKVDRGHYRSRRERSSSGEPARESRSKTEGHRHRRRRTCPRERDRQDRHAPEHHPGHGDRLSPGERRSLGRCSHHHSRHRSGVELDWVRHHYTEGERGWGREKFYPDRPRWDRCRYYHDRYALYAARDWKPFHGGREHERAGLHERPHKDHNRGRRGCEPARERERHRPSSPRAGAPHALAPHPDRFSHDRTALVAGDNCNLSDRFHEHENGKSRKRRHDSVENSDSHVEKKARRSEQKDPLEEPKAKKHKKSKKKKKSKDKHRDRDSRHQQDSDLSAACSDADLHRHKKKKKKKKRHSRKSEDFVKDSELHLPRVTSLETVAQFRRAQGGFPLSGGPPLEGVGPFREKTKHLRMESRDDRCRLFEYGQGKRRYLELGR
Method in brief: (§1)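 Using Biotin-Ahx-Ub-VS at 0.5 µM final for 1 h, DUBs were labelled in HEK293T lysate (495 µg per sample) that had first been treated in triplicate with fragment at 200 µM or vehicle for 3 h. NeutrAvidin enrichment, LysC and trypsin digestion and diaPASEF LC-MS/MS followed. Spectronaut label-free quantities were global-median-normalised. Values are average log2 fragment/vehicle ratios by unpaired t-test, using proteins with ≥2 unique peptides.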

USP46 = USP46 (UniProt P62068)
Method in brief: as §1

USP47 = target: T2, USP47 (UniProt Q96K76)
T2 sequence (whole entry): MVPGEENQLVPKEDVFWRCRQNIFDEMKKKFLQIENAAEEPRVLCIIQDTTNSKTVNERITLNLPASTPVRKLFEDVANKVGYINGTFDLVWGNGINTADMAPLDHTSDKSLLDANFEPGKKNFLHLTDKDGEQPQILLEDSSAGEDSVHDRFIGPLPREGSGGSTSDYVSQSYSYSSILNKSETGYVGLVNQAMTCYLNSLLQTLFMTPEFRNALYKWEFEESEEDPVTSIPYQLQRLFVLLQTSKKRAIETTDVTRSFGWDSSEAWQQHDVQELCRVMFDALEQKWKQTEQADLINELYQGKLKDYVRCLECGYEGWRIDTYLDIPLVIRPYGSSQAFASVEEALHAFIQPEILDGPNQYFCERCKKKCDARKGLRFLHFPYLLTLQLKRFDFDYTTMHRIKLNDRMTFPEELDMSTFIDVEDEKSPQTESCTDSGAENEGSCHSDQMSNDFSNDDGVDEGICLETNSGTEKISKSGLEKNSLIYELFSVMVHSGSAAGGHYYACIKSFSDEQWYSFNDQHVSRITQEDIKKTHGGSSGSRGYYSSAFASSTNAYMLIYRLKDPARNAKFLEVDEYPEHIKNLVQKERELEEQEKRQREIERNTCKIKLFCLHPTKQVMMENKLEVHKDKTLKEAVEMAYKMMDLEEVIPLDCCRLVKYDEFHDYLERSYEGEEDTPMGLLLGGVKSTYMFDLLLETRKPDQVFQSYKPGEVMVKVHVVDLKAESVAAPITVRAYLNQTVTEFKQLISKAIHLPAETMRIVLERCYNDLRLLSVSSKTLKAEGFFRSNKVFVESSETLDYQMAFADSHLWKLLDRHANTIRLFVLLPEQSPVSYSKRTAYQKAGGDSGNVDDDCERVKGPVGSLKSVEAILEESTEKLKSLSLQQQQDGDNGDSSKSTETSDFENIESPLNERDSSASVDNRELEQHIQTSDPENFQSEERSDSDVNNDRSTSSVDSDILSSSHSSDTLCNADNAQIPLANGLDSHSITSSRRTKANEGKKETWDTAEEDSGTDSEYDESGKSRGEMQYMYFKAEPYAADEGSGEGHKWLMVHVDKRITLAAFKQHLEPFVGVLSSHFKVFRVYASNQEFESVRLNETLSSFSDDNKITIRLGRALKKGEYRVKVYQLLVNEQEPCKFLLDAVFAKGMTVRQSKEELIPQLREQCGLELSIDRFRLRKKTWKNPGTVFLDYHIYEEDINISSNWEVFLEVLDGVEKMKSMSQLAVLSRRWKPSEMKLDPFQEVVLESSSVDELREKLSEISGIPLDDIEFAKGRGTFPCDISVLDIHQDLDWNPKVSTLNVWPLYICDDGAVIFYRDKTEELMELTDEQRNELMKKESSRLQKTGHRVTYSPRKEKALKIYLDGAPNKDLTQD
Method in brief: as §1

USP48 = target: T3, USP48 (UniProt Q86UV5)
T3 sequence (whole entry): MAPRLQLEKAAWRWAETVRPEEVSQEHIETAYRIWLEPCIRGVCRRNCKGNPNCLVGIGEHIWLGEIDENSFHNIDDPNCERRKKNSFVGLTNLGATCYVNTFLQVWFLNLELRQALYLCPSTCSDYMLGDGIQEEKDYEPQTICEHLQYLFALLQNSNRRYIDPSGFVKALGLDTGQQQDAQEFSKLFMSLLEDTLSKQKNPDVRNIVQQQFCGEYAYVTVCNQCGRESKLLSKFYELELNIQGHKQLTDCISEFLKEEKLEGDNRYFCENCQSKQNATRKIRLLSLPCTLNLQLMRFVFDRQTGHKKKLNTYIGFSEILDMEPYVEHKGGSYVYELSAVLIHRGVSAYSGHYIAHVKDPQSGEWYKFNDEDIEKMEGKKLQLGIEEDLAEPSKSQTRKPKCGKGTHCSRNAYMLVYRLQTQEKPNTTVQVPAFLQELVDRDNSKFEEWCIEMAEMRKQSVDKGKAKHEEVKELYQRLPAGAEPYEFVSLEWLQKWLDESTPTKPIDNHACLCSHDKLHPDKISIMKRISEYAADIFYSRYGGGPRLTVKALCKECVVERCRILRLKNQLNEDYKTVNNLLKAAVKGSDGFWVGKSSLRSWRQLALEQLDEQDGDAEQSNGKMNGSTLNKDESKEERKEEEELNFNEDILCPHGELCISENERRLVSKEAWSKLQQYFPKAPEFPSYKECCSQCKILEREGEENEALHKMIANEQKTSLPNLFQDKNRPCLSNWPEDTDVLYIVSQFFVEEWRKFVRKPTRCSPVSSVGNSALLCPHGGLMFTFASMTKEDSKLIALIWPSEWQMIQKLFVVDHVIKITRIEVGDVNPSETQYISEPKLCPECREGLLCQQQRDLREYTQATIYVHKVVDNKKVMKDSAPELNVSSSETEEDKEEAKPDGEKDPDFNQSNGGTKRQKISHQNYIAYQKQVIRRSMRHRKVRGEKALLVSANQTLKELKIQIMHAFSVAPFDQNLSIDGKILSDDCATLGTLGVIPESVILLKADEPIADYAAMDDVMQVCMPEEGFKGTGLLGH
Method in brief: as §1

USP5 = target: T4, USP5 (UniProt P45974)
T4 sequence (whole entry): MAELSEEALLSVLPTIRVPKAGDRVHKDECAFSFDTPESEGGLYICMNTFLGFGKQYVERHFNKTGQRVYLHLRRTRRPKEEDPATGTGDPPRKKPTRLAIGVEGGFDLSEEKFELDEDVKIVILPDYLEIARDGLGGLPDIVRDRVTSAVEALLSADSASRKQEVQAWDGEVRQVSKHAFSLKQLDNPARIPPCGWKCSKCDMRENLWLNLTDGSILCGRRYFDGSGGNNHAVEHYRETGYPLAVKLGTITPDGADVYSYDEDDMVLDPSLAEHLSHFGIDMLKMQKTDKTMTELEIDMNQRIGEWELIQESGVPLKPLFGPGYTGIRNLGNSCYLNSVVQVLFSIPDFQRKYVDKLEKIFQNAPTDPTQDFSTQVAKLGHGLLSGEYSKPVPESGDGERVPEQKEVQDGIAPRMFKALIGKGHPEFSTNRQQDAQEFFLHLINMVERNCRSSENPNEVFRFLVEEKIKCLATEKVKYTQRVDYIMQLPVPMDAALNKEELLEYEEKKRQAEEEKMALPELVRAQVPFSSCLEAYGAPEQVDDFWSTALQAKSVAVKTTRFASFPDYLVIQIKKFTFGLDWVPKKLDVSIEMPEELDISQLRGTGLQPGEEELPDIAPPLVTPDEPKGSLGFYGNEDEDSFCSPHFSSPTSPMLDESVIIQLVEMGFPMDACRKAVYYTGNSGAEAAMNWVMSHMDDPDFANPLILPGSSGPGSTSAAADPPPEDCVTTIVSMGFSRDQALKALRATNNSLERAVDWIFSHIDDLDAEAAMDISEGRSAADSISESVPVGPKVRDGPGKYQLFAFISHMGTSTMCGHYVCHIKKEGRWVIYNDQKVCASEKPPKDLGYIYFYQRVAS
Method in brief: as §1

USP54 = USP54 (UniProt Q70EL1)
Method in brief: as §1

USP7 = USP7 (UniProt Q93009)
Method in brief: as §1

USP8 = target: T5, USP8 (UniProt P40818)
T5 sequence (whole entry): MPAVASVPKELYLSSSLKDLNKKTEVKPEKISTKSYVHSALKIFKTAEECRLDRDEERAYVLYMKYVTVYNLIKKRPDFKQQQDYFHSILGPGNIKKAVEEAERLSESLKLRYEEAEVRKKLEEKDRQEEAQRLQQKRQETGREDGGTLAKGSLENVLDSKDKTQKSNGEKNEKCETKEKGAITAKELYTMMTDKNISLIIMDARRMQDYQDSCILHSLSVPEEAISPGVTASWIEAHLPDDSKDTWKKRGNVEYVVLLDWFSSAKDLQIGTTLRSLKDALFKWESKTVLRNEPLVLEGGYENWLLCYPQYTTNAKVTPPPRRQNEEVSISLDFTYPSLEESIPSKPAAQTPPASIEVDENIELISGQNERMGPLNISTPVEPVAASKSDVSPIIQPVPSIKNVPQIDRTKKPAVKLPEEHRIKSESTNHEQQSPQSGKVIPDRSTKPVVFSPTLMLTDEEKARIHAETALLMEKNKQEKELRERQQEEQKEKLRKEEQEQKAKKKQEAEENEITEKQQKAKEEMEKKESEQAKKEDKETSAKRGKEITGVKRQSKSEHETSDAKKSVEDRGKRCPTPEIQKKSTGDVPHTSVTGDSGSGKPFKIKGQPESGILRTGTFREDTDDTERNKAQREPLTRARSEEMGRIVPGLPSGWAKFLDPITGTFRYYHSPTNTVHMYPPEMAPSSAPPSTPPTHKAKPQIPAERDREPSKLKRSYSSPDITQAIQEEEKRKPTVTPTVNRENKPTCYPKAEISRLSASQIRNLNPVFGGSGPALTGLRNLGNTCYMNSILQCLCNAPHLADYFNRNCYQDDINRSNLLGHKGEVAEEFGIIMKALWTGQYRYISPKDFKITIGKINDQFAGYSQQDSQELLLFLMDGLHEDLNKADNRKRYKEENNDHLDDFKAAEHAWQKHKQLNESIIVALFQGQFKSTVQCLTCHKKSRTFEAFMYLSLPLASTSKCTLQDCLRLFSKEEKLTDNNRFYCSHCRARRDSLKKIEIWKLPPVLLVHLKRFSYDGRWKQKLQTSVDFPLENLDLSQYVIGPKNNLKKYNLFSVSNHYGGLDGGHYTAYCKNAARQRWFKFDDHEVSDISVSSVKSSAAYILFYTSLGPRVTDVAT
Method in brief: as §1

Measured: log2 ratio of Biotin-Ahx-Ub-VS probe labelling

Chain of USP46 (P62068 whole entry): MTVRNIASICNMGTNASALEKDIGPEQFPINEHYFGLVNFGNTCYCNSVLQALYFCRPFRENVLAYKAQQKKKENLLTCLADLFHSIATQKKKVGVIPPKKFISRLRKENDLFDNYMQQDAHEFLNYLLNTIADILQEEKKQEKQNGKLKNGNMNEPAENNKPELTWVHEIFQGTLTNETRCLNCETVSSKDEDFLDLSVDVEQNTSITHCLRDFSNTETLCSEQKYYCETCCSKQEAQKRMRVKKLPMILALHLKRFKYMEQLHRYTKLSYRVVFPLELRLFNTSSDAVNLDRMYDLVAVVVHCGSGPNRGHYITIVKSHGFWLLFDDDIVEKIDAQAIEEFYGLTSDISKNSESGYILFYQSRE
Chain of USP54 (Q70EL1 whole entry): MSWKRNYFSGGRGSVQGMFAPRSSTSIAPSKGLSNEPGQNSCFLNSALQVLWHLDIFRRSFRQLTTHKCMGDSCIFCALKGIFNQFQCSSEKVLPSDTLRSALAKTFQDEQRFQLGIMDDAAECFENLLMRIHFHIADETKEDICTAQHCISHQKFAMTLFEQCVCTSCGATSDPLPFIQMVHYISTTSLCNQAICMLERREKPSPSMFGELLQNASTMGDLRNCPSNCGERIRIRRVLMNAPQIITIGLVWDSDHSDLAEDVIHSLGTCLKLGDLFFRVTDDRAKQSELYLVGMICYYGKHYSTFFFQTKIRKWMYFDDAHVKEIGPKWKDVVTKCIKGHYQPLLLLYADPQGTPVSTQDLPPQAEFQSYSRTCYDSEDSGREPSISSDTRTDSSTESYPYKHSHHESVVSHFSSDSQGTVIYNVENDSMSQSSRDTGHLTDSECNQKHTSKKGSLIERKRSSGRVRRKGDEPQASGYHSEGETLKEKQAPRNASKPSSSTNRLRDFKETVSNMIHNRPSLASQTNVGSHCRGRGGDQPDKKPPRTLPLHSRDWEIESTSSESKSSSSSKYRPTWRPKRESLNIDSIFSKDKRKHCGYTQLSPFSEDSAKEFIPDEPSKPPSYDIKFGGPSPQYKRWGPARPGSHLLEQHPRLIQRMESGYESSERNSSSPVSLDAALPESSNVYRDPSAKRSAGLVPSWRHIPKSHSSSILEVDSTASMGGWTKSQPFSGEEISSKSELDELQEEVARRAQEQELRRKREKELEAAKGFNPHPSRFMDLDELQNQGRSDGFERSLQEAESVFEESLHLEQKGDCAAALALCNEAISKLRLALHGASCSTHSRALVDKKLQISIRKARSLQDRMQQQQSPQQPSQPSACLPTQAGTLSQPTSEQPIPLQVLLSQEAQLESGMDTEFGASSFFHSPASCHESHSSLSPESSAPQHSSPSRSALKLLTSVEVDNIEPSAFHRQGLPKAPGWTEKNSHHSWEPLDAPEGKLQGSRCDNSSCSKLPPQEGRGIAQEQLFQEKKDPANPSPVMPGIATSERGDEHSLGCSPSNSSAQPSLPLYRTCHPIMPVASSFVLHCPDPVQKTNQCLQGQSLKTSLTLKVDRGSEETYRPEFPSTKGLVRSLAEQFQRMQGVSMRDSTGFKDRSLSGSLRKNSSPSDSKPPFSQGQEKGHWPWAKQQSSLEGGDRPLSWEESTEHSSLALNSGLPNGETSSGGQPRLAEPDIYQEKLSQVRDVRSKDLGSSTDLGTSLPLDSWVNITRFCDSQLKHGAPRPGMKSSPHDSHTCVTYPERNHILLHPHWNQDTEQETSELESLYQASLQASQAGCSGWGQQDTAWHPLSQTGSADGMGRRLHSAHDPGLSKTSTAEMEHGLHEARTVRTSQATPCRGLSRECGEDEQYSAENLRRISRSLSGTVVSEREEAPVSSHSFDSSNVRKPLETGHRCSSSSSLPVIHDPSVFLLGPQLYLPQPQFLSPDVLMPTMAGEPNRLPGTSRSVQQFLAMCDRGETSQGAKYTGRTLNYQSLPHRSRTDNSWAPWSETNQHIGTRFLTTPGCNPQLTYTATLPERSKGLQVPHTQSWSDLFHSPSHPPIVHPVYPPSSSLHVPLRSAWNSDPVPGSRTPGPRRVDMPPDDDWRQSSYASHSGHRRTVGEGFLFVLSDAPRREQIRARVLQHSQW
Chain of USP7 (Q93009 whole entry, looked up): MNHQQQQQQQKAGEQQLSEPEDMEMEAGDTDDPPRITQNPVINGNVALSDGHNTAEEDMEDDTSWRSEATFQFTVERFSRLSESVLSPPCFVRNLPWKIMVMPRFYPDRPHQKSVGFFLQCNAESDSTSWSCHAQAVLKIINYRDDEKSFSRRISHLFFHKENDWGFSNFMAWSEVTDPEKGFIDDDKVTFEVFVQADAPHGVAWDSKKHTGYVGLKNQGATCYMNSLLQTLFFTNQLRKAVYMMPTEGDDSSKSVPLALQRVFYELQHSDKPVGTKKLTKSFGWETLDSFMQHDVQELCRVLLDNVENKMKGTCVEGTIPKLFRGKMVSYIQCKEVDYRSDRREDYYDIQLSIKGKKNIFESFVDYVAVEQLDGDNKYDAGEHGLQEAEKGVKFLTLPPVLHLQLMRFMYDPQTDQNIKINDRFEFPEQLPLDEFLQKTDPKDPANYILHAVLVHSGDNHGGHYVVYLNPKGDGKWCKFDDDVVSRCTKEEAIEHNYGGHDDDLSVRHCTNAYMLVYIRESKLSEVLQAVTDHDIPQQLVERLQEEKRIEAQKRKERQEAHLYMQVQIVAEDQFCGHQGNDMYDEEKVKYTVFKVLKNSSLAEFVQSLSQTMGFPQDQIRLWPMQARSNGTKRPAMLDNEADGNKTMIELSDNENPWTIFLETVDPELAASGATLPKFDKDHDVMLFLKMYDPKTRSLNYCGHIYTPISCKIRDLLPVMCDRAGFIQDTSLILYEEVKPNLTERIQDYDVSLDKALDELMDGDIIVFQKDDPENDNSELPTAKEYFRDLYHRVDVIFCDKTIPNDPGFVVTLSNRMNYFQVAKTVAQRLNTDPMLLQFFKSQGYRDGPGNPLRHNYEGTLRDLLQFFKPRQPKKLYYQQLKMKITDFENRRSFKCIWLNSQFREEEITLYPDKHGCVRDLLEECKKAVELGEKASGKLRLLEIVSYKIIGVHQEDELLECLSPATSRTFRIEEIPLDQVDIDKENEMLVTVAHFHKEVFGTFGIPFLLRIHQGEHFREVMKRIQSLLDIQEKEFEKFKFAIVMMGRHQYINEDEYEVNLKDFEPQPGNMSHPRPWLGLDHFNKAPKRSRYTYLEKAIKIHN

CNC(=O)Cn1cc(NC(=O)CCl)cn1
inactive: USP42 -0.595 | USP46 0.000623 | USP47 0.0561 | USP48 0.0267 | USP5 -0.241 | USP54 0.48 | USP7 -0.438 | USP8 -0.282
